Bioassay records: PubChem BioAssay, National Center for Advancing Translational Sciences (NCATS)
This is a sample that favours compounds with a hit; in the whole collection about 20% have one here.
Pf growth 96h: P. falciparum growth inhibition at 96 hours; P. falciparum luciferase reporter growth, 96 h; Potency, µM (highest dose often 28.7 µM), for the others: at the highest dose activity change, negative = inhibition, most hits filed as inhibitors; actives 6.9% (n = 320,000); AID 504834; also: potency is read from the fitted curve at half-maximal effect; % is scaled to controls: 0 for no effect and ±100 for the full control effect
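Delayed-death screen, second-generation endpoint: infected erythrocytes, 2% hematocrit, 0.05% parasitemia final; 96 hours at 37 C, 5% CO2; luciferase detection reagent; luminescence decrease equals reduced growth.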
HCMV antiviral: human cytomegalovirus inhibition. activity change, negative = inhibition, % at 57.5 µM. actives 4.5% (n = 410,000). AID 1259415. HFF cells, HCMV-luciferase reporter, 72 h; stronger effect = lower value; in the data active = activity change below about -60%; inconclusive = no clear call, values can overlap the other calls; inactive = above about -39%; also: % is scaled to controls: 0 for no effect and ±100 for the full control effect
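Inhibition of viral replication was scored as loss of reporter luminescence in HFFs infected with HCMV-luciferase (MOI 1 PFU/cell) for 72 h; compounds tested at 2 doses, normalized to buffer and Salinomycin controls.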
CHX counter: counter-screen hit for Shiga toxin inhibitors, cycloheximide. cell reporter, cycloheximide protein synthesis inhibition counterscreen. max response, %. actives 12% (n = 300,000); in the data active = max response mostly above about 13%, no sharp cut-off; inactive = mostly below about 14%; also: read at 38.3 µM for the half of the compounds with a filed dose; 0% is about no effect
Pf growth 48h: inhibits P. falciparum growth in the first generation, 48 h; AID 504832; Potency, µM (top dose mostly 28.7 µM), without a hit: top-dose activity change, negative = inhibition, hits mostly inhibitors; actives 5.9% (n = 310,000); P. falciparum luciferase growth in erythrocytes, 48 h; also: potency is read from the fitted curve at half-maximal effect; % is scaled to controls: 0 for no effect and ±100 for the full control effect
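Luminescence readout; reporter = integrated firefly luciferase in P. falciparum. RBC culture at 2% hematocrit, 0.1% parasitemia final, 37 C/5% CO2; decreased signal taken as growth inhibition.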
Shiga inhibitor: inhibitors of Shiga toxin in Vero cells. Vero cells, Shiga toxin protein synthesis inhibition reporter. inhibition, % at 38.7 µM. actives 9.2% (n = 290,000). AID 2315; in the data active = inhibition mostly above about 28%, no sharp cut-off; inactive = mostly below about 43%; also: 0% is about no effect
* hit, by the source's call; ? = inconclusive; . = not tested or not shown; [ ] = another dose, or the depositor's remark. Unless noted, calls follow the shape of the dose curve; as a rule, active = well fitted inhibition curve with a large enough effect; inconclusive = small, poorly fitted or top-dose-only effect, or another doubt; inactive = no such curve, though single readings can be large or run the other way.

SMILES	Pf growth 96h	HCMV antiviral	CHX counter	Pf growth 48h	Shiga inhibitor
Cc1sc2nc(CN3CCCC3)nc(NCc3ccncc3)c2c1C	?	37	-3	?	-7
COc1cc(/C=N/NC(=S)NC2CC3CCC2C3)ccc1O (centres undefined)	?	48	34*	0%	36
CNC(=O)COc1ncnc2sccc12	23%	-3	13	.	-2
Cc1cccc(NC(=O)CSc2nccn2-c2cccc(Cl)c2)c1C	.	-18	.	.	.
CC/C(C)=N/Nc1nc(-c2cc3cccc(OC)c3oc2=O)cs1	34%	130	47*	110%	53*
COc1ccc(-n2c(Cc3cccn3C)nnc2SCC(=O)Nc2ccccc2C)cc1	6.6µM*	-4	0	.	-9
Cc1cc(N/N=C/c2ccc(O)c(C)c2O)nc(-c2ccccc2O)n1	?	-103*	25*	5.9µM*	32
CCN(CC)S(=O)(=O)c1cccc(-c2nnc(SCC(=O)c3cc(C)n(C)c3C)o2)c1	-19%	?	-4	?	-4
O=C(COc1ccc(S(=O)(=O)NC2CCCCC2)cc1)NCCC1=CCCCC1	?	-3	1	?	-3
COCC(C)n1c(C)cc(C(=O)Cn2nc(C(=O)O)c3ccccc3c2=O)c1C (centres undefined)	38%	33	28	106%	55*
Cc1ccc(S(=O)(=O)N2C[C@@H](C)[C@]3(C2)[C@H](O)[C@H](OC(=O)Nc2c(C)noc2C)C[C@H]2C(=O)N(c4ccccc4)C(=O)[C@H]23)cc1	.	-15	.	.	.
CCN1CCN(C(=O)c2ccccc2N(Cc2ccccc2)S(=O)(=O)c2ccc(C)cc2)CC1	15µM*	7	-4	.	-16
COC(=O)CN(c1ccc2c(c1)OCCO2)S(=O)(=O)c1ccccc1	16%	-8	-1	0%	-13
COc1ccc(CCNC(=O)c2cc(-c3ccccc3OC)on2)cc1OC	.	14	15	?	43
CCN1CCN(c2ccc(S(=O)(=O)N3CCCCC3)cc2NC(=O)COc2cc(C)ccc2Cl)CC1	1.9µM*	.	.	12µM*	.
Cc1cc(Cl)ccc1NC(=S)NCCN1CCOCC1	5.2µM*	?	4	-2%	-3
Cc1[nH]n(C(N)=S)c(=O)c1N=Nc1cc(-c2ccc(Br)cc2)[nH]n1	-10%	60	35*	9%	58
COc1ccc(-n2nnnc2C(c2ccnc3ccccc23)N2CCC(n3c(=O)[nH]c4ccccc43)CC2)cc1 (centres undefined)	.	-25	.	.	.
CCOc1ccccc1C(=O)Nc1c(NC)c2ccccc2oc1=O	.	21	.	.	.
Clc1ccc(-c2nnc(COc3ncnc4sccc34)o2)cc1	77%	-27	34*	13%	34*
COc1cc(/C=C/c2nc3ccccc3c(=O)n2-c2ccccc2O)ccc1O	9.3µM*	-83*	-2	9.3µM*	-6
COC(=O)[C@H](NCc1ccc(OC)c(B(O)O)c1)C(C)C	.	-10	.	.	.
COc1cccc(NC(=O)Cn2c(=O)n(CCC(=O)NC3CCN(Cc4ccccc4)CC3)c(=O)c3ccccc32)c1	15µM*	0	3	?	12
O=[N+]([O-])c1cccnc1Sc1n[nH]c(-c2ccc(Cl)cc2)n1	62%	-3	37*	60%	55*
Cc1ccc(NC(=O)C2C3C=CC4(CN(Cc5cccnc5)C(=O)C24)O3)cc1 (centres undefined)	-9%	42	13	24%	29
SMILES	Pf growth 96h	HCMV antiviral	CHX counter	Pf growth 48h	Shiga inhibitor
CCOC(=O)N1CCC(NC(=O)Cn2ncc3c4ccccc4n(C)c3c2=O)CC1	1%	2	22*	71%	34*
Fc1cccc(-c2cc3cnc(Nc4ccc(C(F)(F)F)cc4)cc3[nH]2)c1	.	-7	.	.	.
Cc1cc(NC(=O)CCC(=O)N(Cc2cccnc2)C(C(=O)NC(C)(C)C)c2ccccc2Cl)no1 (centres undefined)	?	?	-2	-12%	-10
Cc1sc2ncnc(NCC(c3ccco3)N3CCCC3)c2c1C (centres undefined)	8.3µM*	-1	-1	10µM*	14
CCOC(=O)c1cccn1C1C(=O)N(Cc2ccc(Cl)nc2)c2ccccc21 (centres undefined)	.	-10	.	.	.
Cc1onc(-c2ccccc2[N+](=O)[O-])c1-c1ccccc1[N+](=O)[O-]	.	-8	.	.	.
CCOC(=O)c1c(-c2ccccc2)csc1NC(=O)c1cc(-c2ccc(Br)cc2)on1	.	10	.	.	.
CN(C)C(=O)COc1ccc2c3c(c(=O)oc2c1)CCCC3	9.3µM*	45	-1	19%	.
NC(=O)c1ccc(-c2nnn(CC(=O)Nc3cccc(S(=O)(=O)N4CCCC4)c3)n2)cc1	-2%	-5	.	-5%	.
CCCCCCCCN1C(=O)[C@H](CC(=O)NCCCOC)C[C@@]2(C(=O)OC)CCCCC=C12	.	-10	.	.	.
O=C(Nc1ccc(C(F)(F)F)cc1)N[C@H]1CC[C@@]23CCCN2C(=O)CCC[C@H]3C1Cc1ccccc1 (some centres undefined)	.	-23	.	.	.
CN(Cc1ccccc1)C(=S)NC(=O)c1ccc(-c2ccccc2)cc1	7.4µM*	-40	6	?	0
CCOC(=O)c1cnc(-c2ccc(C(F)(F)F)cn2)[nH]c1=O	-26%	-14	3	0%	-3
CCN1CCN(c2nc(N)c([N+](=O)[O-])c(Nc3ccc(C)c(C)c3)n2)CC1	1%	2	-5	11%	-12
COc1ccccc1-c1cc(C(F)(F)F)nc(S(=O)(=O)CCCC(=O)Nc2cc(OC)c(OC)c(OC)c2)n1	.	-2	.	.	.
Cc1ccccc1C(=O)Nc1nnc(SCC(=O)NCc2ccco2)s1	52%	83	21*	102%	72*
N#CCCS(=O)(=O)c1nnnn1-c1ccccc1	-11%	.	19*	?	6
O=C(CSc1n[nH]c(-c2ccccn2)n1)Nc1cccc(Cl)c1	?	-98*	-1	?	-11
CC(C)c1ccc(C(=O)NCc2ccc(Cl)cc2)cc1	0%	39	74*	44%	141*
CCOC(=O)C(=Cc1cc(=O)c(OC)co1)C(=O)OCC	?	-84*	-7	?	-16
COc1ccc(NC(=O)C2CCN(S(=O)(=O)c3ccc4c(c3)NC(=O)CO4)CC2)cc1	-1%	-19	-10	?	-22
COC(=O)CC(=O)CSc1nc(C)cc(C)c1C#N	8.3µM*	-8	-2	21%	25
